Assay in all cases: NCI-60 one-dose screen, 48 h (100 = growth as untreated, 0 = no growth, -100 = all killed)
For one experiment, the system named is NCI-H23 lung. As to conditions: 10 µM unless noted.
In the next experiment the test system is NCI-H226 lung. As to conditions: 10 µM unless noted.
The subject of the next experiment is NCI-H322M lung. As to conditions: 10 µM unless noted.
The next experiment relates to NCI-H460 lung. As to conditions: 10 µM unless noted.
The next experiment deals with HOP-92 NSCLC. As to conditions: 10 µM.
The next experiment has as its system NCI-H522 lung. The conditions noted are these: 10 µM.
The next experiment has as its system A549/ATCC NSCLC. The conditions noted are these: 10 µM unless noted.
The subject of a further experiment is 786-0 renal. The conditions noted are these: 10 µM unless noted.
In the next experiment the test system is COLO 205 colon. The conditions noted are these: 10 µM unless noted.
Another experiment has as its system DU-145 prostate. As to conditions: 10 µM unless noted.
Another experiment concerns K-562 leukemia. As to conditions: 10 µM unless noted.
Another experiment relates to MALME-3M melanoma. As to conditions: 10 µM unless noted.
Another experiment concerns MDA-MB-231 breast. As to conditions: 10 µM unless noted.
A further experiment concerns RXF 393 renal. The conditions noted are these: 10 µM unless noted.
Another experiment relates to SF-268 CNS. The conditions noted are these: 10 µM unless noted.
A further experiment deals with SF-295 CNS. As to conditions: 10 µM unless noted.
Another experiment has as its system SF-539 CNS. The conditions noted are these: 10 µM unless noted.
Another experiment relates to UACC-257 melanoma. As to conditions: 10 µM unless noted.
The next experiment deals with M14 melanoma. The conditions noted are these: 10 µM unless noted.

About 83,000 compounds went through this panel and 20% of them were active in at least one assay; those are over-represented in the sample as a whole.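 48-hour exposure, single concentration, 96-well plates; percent growth endpoint where 0 means no net growth. Active: below 10.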 Values without a mark were called inactive. Calls of active or inactive are those of the source.

With `CC1(C)CC(=O)C2=C(C1)Oc1nc(N)c(C#N)c(N)c1C2c1ccc(F)cc1` (stereo unspecified), the growth was 133% with NCI-H23 lung; 106% in the experiment with NCI-H226 lung; 123% with NCI-H322M lung; 117% in the experiment on NCI-H460 lung; 76.4% with HOP-92 NSCLC; 146% in the experiment with NCI-H522 lung. For the same compound, the growth in the experiment on A549/ATCC NSCLC is 110%; with 786-0 renal it was 94.2%; with COLO 205 colon, 127%; in the experiment on DU-145 prostate it was 95.7%; in the experiment on K-562 leukemia, 85.9%; with MALME-3M melanoma, 117%. Also, the growth is 88.7% in the experiment on MDA-MB-231 breast; -1.27% (active) in the experiment with RXF 393 renal; 117% with SF-268 CNS; 110% in the experiment with SF-295 CNS; 86.9% in the experiment with SF-539 CNS; 94.8% with UACC-257 melanoma.
Take `COc1ccc(-n2nnnc2-c2cn[nH]c2C(F)(F)F)cc1`: the growth was 128% with NCI-H23 lung; 91% in the experiment with NCI-H226 lung; 105% in the experiment with NCI-H322M lung; 110% with NCI-H460 lung; 91.8% in the experiment with HOP-92 NSCLC; 79.3% with NCI-H522 lung. The growth with A549/ATCC NSCLC was 104%; in the experiment with 786-0 renal it was 106%; in the experiment on COLO 205 colon, 96.8%; with DU-145 prostate, 101%; in the experiment with K-562 leukemia it was 87.2%; with MALME-3M melanoma, 107%. In addition, the growth with MDA-MB-231 breast is 83.4%; in the experiment with RXF 393 renal, -6.74% (active); with SF-268 CNS it was 109%; in the experiment with SF-295 CNS it was 88.3%; with SF-539 CNS, 89.6%; with UACC-257 melanoma it was 93.7%.
In the case of `Cc1nn(-c2ccccc2)c(N)c1N=C1NC(=O)/C(=C/c2ccc(Cl)cc2)S1`, the growth in the experiment on NCI-H23 lung is 78.2%; in the experiment with NCI-H226 lung, 83.5%; in the experiment on NCI-H322M lung, 81.8%; in the experiment on NCI-H460 lung it was 92.6%; in the experiment on HOP-92 NSCLC, 79.9%; with NCI-H522 lung, 87.1%. For the same compound, the growth in the experiment on A549/ATCC NSCLC was 80.6%; in the experiment on 786-0 renal, 94.7%; with COLO 205 colon, 88.4%; with DU-145 prostate, 86.9%; with K-562 leukemia, 73.2%; in the experiment with MALME-3M melanoma, 87.4%. The growth is 105% in the experiment with MDA-MB-231 breast; 109% in the experiment with RXF 393 renal; 83.7% in the experiment with SF-268 CNS; 86.5% in the experiment on SF-295 CNS; 81% in the experiment with SF-539 CNS; 105% with UACC-257 melanoma.
Turning to `COc1cc2c(cc1OC)C(Cc1cc(OC)c(OC)cc1[N+](=O)[O-])=NCC2`, the growth in the experiment on NCI-H23 lung was 67.5%; in the experiment on NCI-H226 lung, 88.7%; in the experiment with NCI-H322M lung it was 94.9%; in the experiment with NCI-H460 lung, 64.8%; with HOP-92 NSCLC, 48.5%; with NCI-H522 lung it was 82.6%. For the same compound, the growth with A549/ATCC NSCLC was 90%; in the experiment on 786-0 renal, 87.6%; with COLO 205 colon it was 94.9%; in the experiment with DU-145 prostate it was 101%; with K-562 leukemia, 69%; in the experiment with MALME-3M melanoma, 101%. The growth with MDA-MB-231 breast is 82.6%; in the experiment on RXF 393 renal it was 90.8%; in the experiment on SF-268 CNS it was 90%; in the experiment on SF-295 CNS, 42.9%; with SF-539 CNS, 80.6%; with UACC-257 melanoma, 102%. In the experiment on M14 melanoma, the growth was 60.1%.
For the compound `O=C(O)/C(Br)=C/c1c[nH]c2ccc(Br)cc12`, the growth was 99.6% in the experiment on NCI-H23 lung; 108% in the experiment on NCI-H226 lung; 116% in the experiment on NCI-H322M lung; 122% in the experiment on NCI-H460 lung; 174% with HOP-92 NSCLC; 110% in the experiment with NCI-H522 lung. Also, the growth was 117% with A549/ATCC NSCLC; 101% in the experiment with 786-0 renal; 156% in the experiment with COLO 205 colon; 115% in the experiment on DU-145 prostate; 68% in the experiment with K-562 leukemia; 106% with MALME-3M melanoma. Moreover, the growth in the experiment with MDA-MB-231 breast was 102%; with RXF 393 renal it was 109%; with SF-268 CNS, 124%; with SF-295 CNS it was 102%; in the experiment on SF-539 CNS, 112%; with UACC-257 melanoma, 117%.
`Cc1nc(N)sc1C(=O)NCCO`: the growth is 106% in the experiment with NCI-H23 lung; 97.2% with NCI-H226 lung; 127% in the experiment with NCI-H322M lung; 115% in the experiment on NCI-H460 lung; -17.9% (active) in the experiment on HOP-92 NSCLC; 34.5% in the experiment with NCI-H522 lung. The growth in the experiment with A549/ATCC NSCLC was 111%; in the experiment with 786-0 renal, 129%; in the experiment with COLO 205 colon, 126%; in the experiment with DU-145 prostate, 105%; in the experiment with K-562 leukemia, 145%; in the experiment on MALME-3M melanoma, -3.05% (active). Also, the growth with MDA-MB-231 breast was 101%; with RXF 393 renal it was 106%; in the experiment on SF-268 CNS, 98.6%; with SF-295 CNS, 108%; with SF-539 CNS it was 105%; in the experiment on UACC-257 melanoma, 110%. Besides, the growth with M14 melanoma is 112%.
Regarding `CC(O)C(N)=O` (stereo unspecified), the growth was 95.6% in the experiment with NCI-H23 lung; 102% with NCI-H226 lung; 108% with NCI-H322M lung; 105% in the experiment on NCI-H460 lung; 101% with HOP-92 NSCLC; 102% in the experiment on NCI-H522 lung. In addition, the growth in the experiment with A549/ATCC NSCLC was 109%; in the experiment on 786-0 renal, 98.8%; with COLO 205 colon, 104%; in the experiment on DU-145 prostate, 109%; in the experiment with K-562 leukemia it was 101%; in the experiment with MALME-3M melanoma, 105%. Moreover, the growth in the experiment on MDA-MB-231 breast is 114%; with RXF 393 renal it was 107%; in the experiment with SF-268 CNS it was 103%; in the experiment on SF-295 CNS, 95%; in the experiment with SF-539 CNS, 94.7%; with UACC-257 melanoma, 112%. The growth with M14 melanoma was 97.9%.
With `COc1cc(NC(C)CCCN)c2nccc(C)c2c1OC` (stereo unspecified), the growth is 51.8% in the experiment with NCI-H23 lung; 97.2% in the experiment on NCI-H226 lung; 103% in the experiment on NCI-H322M lung; 109% in the experiment on NCI-H460 lung; 47.9% with HOP-92 NSCLC; 31.6% in the experiment with NCI-H522 lung. Moreover, the growth with A549/ATCC NSCLC is 144%; in the experiment with 786-0 renal, 98.8%; in the experiment with COLO 205 colon, 50.6%; in the experiment with DU-145 prostate it was 71.3%; in the experiment on K-562 leukemia, 65%; in the experiment with MALME-3M melanoma, 104%. Further, the growth is 59.5% in the experiment with MDA-MB-231 breast; 164% in the experiment on RXF 393 renal; 126% in the experiment with SF-268 CNS; 115% in the experiment with SF-295 CNS; 41.3% in the experiment on SF-539 CNS; 112% in the experiment on UACC-257 melanoma.
Regarding `CC1=C(C)C(=O)C(C(C)C2=C(C)C(=O)C(C)=C(C)C2=O)=C(C)C1=O`, the growth in the experiment on NCI-H23 lung was 84.6%; with NCI-H226 lung, 124%; in the experiment on NCI-H322M lung, 111%; in the experiment with NCI-H460 lung it was 95.9%; in the experiment with HOP-92 NSCLC, 114%; in the experiment on NCI-H522 lung it was 91.2%. The growth with A549/ATCC NSCLC was 102%; in the experiment with 786-0 renal it was 88.1%; in the experiment on COLO 205 colon it was 104%; in the experiment with DU-145 prostate, 92.7%; in the experiment on K-562 leukemia, 37.5%; in the experiment on MALME-3M melanoma it was 119%. Further, the growth in the experiment on MDA-MB-231 breast is 94.2%; with RXF 393 renal, 11.3%; in the experiment on SF-268 CNS, 101%; in the experiment with SF-295 CNS it was 128%; with SF-539 CNS, 81.2%; in the experiment with UACC-257 melanoma it was 92.7%. The growth in the experiment on M14 melanoma was 108%.

Source of the values: PubChem BioAssay (NCI).
